Test results published in PubChem BioAssay AID1851 (National Center for Advancing Translational Sciences (NCATS), 2009).
Several values for one entry are separate records, joined by “and”; a condition that tells them apart may be missing. Equal entries are not always repeated. Among all 16,000 compounds or so, about 2,600 (16%) were called active. Roughly 20% stayed inconclusive and do not appear here. Calls come from the whole dose curve; as a rule, active = well fitted curve in the direction sought with a large enough effect; inconclusive = small, poorly fitted or top-dose-only effect, or effect the other way; inactive = no such curve, though single readings can be large or run the other way. The list is a sample of the results. The source holds several records for some structures; these can differ, active in one and inactive in another.
% is set by controls: 0 for no effect and ±100 for the full control effect.

The molecules below were run against Cytochrome P450 2D6 (Homo sapiens) (UniProt P10635) (assay: Cytochrome panel assay with activity outcomes). Conditions: recombinant CYP, pro-luciferin dealkylation, luminescence, p450-cyp2d6; series mostly up to 57.1 µM; activity, negative = inhibition: at the top concentration.
Chain of Cytochrome P450 2D6 (Homo sapiens) (P10635 whole entry, looked up): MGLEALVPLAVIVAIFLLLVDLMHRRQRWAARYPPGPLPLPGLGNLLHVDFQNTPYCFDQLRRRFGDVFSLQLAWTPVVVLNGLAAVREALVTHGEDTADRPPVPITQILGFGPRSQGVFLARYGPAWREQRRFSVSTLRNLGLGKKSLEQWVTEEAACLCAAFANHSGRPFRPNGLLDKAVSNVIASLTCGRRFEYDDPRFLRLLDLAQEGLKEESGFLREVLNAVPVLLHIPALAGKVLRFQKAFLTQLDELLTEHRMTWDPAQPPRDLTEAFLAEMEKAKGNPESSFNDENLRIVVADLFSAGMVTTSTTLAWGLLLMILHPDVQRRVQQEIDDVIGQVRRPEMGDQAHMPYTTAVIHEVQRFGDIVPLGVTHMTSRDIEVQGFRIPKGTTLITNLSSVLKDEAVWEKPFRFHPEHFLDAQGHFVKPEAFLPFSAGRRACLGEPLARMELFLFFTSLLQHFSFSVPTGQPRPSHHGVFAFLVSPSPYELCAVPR
With `CCCCOc1ccc(C(=O)NCc2ccco2)cc1` the “activity, negative = inhibition” value was -28.9% (inactive). In the case of `O=C(c1csnn1)N1CCC2(CCN(Cc3nccs3)CC2)CC1`, the “activity, negative = inhibition” value is reported as 2.94% (inactive). For `COc1ccc(C(=O)Nc2ccc(Cl)cn2)cc1Cl`, the AC50 was 3.55 µM (active). With `O=C(c1ccco1)N1CCC[C@@]2(CCN(Cc3ccccc3)C2)C1` the AC50 was 2 µM (active). In the case of `CCC/C=C(\CCC)C(NS(=O)(=O)c1ccc(Cl)cc1)c1ccc(C(=O)OC)cc1` (stereo unspecified), the “activity, negative = inhibition” value is reported as -8.65% (inactive). `COCC(=O)N1CCC2(CCCN(Cc3ccccc3OC)C2)CC1` was tested, and the “activity, negative = inhibition” value was 12.4% (inactive). With `Cc1ccccc1OC/C(O)=C(\C#N)c1nc2ccccc2[nH]1` the “activity, negative = inhibition” value was 12.1% (inactive). `C[C@H]1C2=C3C(CC[C@H]4C(OCc5ccc(F)cc5C(F)(F)F)OC[C@](C)([C@@H]34)N(C(=O)OC(C)(C)C)C2)C(CO)C1CO` (stereo partly specified) was tested, and the “activity, negative = inhibition” value was -7.43% (inactive). With `CC(=O)Nc1ccc(OC[C@@H](O)CNC(C)C)cc1` the AC50 was “inactive and 3.16 µM (active)”. With `COC(=O)[C@@]1(Cc2ccccc2)[C@H]2c3cc(C(=O)N4CCCC4)n(Cc4cccc5ccccc45)c3C[C@H]2CN1C(=O)c1ccccc1` the “activity, negative = inhibition” value was 2.77% (inactive). `CC(=O)c1cnc2c(C(=O)O)cnn2c1C` was tested, and the “activity, negative = inhibition” value was 3.23% (inactive). For `COc1ccc(Nc2cc(C(=O)NCCCN3CCN(C)CC3)c3ccccc3n2)cc1`, the “activity, negative = inhibition” value was -17.4% (inactive). With `CCOC(=O)C1=C(O)/C(=C/c2cc(OC)c(OC)c(OC)c2)N=C1C` the “activity, negative = inhibition” value was -6.74% (inactive). For `Cc1cc(NC(=O)C2C3C(=O)N(Cc4ccc(Cl)cc4)C(C(=O)NC(C)(C)C)C34C=CC2(C)O4)no1` (stereo unspecified), the “activity, negative = inhibition” value was 4.95% (inactive). `Cc1nn(C)c(Cl)c1NC(=O)OCc1ccc(Cl)cc1Cl` was tested, and the “activity, negative = inhibition” value was -12.9% (inactive). With `Cc1ccc(NC(=O)CCN2C(=O)c3ccncc3C2=O)cc1` the “activity, negative = inhibition” value was 1.26% (inactive). For `CCC(=O)Nc1ccc(NC(=O)CSc2nnnn2-c2cccnc2)cc1C`, the “activity, negative = inhibition” value was -3.22% (inactive). With `CCSc1ccc2c(c1)N(CCCN1CCN(C)CC1)c1ccccc1S2` the AC50 was 2.51 µM (active). `NC1=NC2(CCCCCC2)n2c(nc3ccccc32)N1` was tested, and the AC50 was 12.6 µM (active). For `O=[N+]([O-])c1ccc(N2CCCC2)cc1NCc1ccccc1`, the “activity, negative = inhibition” value was 2.63% (inactive). `COc1ccc2c3c([nH]c2c1)[C@H]1C[C@@H]2[C@@H](C[C@@H](O)[C@H](OC)[C@H]2C(=O)O)CN1CC3` was tested, and the activity, negative = inhibition was 7.15% [at 11.4 µM] (inactive). With `CN1CCN(c2ccnc(-c3cccc(NS(C)(=O)=O)c3)n2)CC1` the “activity, negative = inhibition” value was -0.74% (inactive). In the case of `O=C(CSc1nnc2c(n1)[nH]c1ccc(F)cc12)OCc1ccccc1`, the “activity, negative = inhibition” value is reported as 2.72% (inactive). For `COc1cc(OC)c(C#N)c(S(=O)(=O)Cc2ccccc2)c1`, the “activity, negative = inhibition” value was -12.6% (inactive). `COc1ccc(Cc2nnc(NC(=O)CSc3ccc(C)cc3)s2)cc1OC` was tested, and the “activity, negative = inhibition” value was -12% (inactive). With `O=C(O)Cc1cc(I)c(Oc2ccc(O)c(I)c2)c(I)c1` the activity, negative = inhibition was 0.86% [at 25.6 µM] (inactive). For `Clc1ccc(C(c2nnnn2C2CCCC2)N2CCN(Cc3ccncc3)CC2)cc1` (stereo unspecified), the AC50 was 1.26 µM (active). For `COc1ccccc1CN1CC[C@@]2(CCCN(S(=O)(=O)c3ccccc3)C2)C1`, the AC50 was 0.01 µM (active). With `Cc1ccc(-n2c(N)c(C(=O)NCc3ccco3)sc2=S)cc1` the “activity, negative = inhibition” value was -9.85% (inactive). For `COc1ccc(CNc2ncnc3ccc(-c4cccc(C#N)c4)cc23)c(OC)c1`, the “activity, negative = inhibition” value was -10% (inactive). For `Fc1ccccc1OCCCCCCN1CCCC1`, the AC50 was 14.1 µM (active). In the case of `Cc1nc2cnc(N3CCN(C)CC3)nc2n(C)c1=O`, the “activity, negative = inhibition” value is reported as 12% (inactive). With `Cc1cccc(CNc2ccnc(-c3ccc(C(=O)N(C)C)cc3)n2)c1` the “activity, negative = inhibition” value was -6.1% (inactive). In the case of `O=S(=O)(c1cccc2nsnc12)N1CCCC1`, the “activity, negative = inhibition” value is reported as -16.8% (inactive). `COc1ccc(/C=N/NC(=S)NC2CCS(=O)(=O)C2)cc1OC` (stereo unspecified) was tested, and the “activity, negative = inhibition” value was -4.59% (inactive). For `Cc1noc(C)c1-c1nc(Nc2ccc(F)cc2)c2ccccc2n1`, the “activity, negative = inhibition” value was -9.98% (inactive). `CN1CCN(S(=O)(=O)c2cc([N+](=O)[O-])ccc2N2CCCCCC2)CC1` was tested, and the “activity, negative = inhibition” value was -22.5% (inactive). In the case of `Cc1ccc(Sc2ccc(NC(=O)c3ccc(S(C)(=O)=O)cc3Cl)cc2)cc1`, the “activity, negative = inhibition” value is reported as -9.39% (inactive). In the case of `COCC(=O)N1CCC2(CC1)CCN(C(c1ccccc1)c1ccccc1)CC2`, the AC50 is reported as 12.6 µM (active). In the case of `COc1cccc(-c2csc(N3CCN(CC(=O)NNC(=O)c4ccc(Cl)cc4)CC3)n2)c1`, the “activity, negative = inhibition” value is reported as -17.2% (inactive). With `Cc1c(Nc2ncccc2C(=O)O)cccc1C(F)(F)F` the activity, negative = inhibition was 6.69% [at 25.6 µM] (inactive). For `C=CCNCCOCCOc1ccc(C)cc1[N+](=O)[O-]`, the AC50 was 3.16 µM (active). In the case of `C/C=C1\C(=O)C[C@@H]2[C@@H]3CCC4=CC(=O)CC[C@@]4(C)[C@H]3CC[C@@]12C`, the “activity, negative = inhibition” value is reported as 0.669% (inactive). In the case of `COc1cccc(OC)c1C(=O)Nc1cc(C)on1`, the “activity, negative = inhibition” value is reported as -25.9% (inactive). `Clc1ccc(CSc2nccn2Cc2ccccc2)cc1` was tested, and the AC50 was 5.01 µM (active). With `COc1cc(CNCCN2CCOCC2)ccc1OCc1ccccc1Cl` the AC50 was 11.2 µM (active). `C[C@@]1(CCOCc2ccccc2)NC(=O)NC1=O` was tested, and the activity, negative = inhibition was -5.74% [at 11.4 µM] (inactive). `O=c1oc2cc(Oc3ccc(C(F)(F)F)cc3[N+](=O)[O-])ccc2c2c1CCCC2` was tested, and the “activity, negative = inhibition” value was 20.1% (inactive). `Cc1ccc(OCC(O)CNC(=O)c2ccccc2C(=O)O)cc1` (stereo unspecified) was tested, and the “activity, negative = inhibition” value was 19.5% (inactive). `Cc1cc(SCC(=O)c2cccs2)nc2c(C)cccc12` was tested, and the “activity, negative = inhibition” value was -6.27% (inactive). `CC(=O)N1CCC2(CCN(Cc3ccncc3)CC2)CC1` was tested, and the AC50 was “inactive”.
